Source: PubChem
sEH inhibitor: soluble epoxide hydrolase inhibitors, primary screen, biochemical, human sEH. Bifunctional epoxide hydrolase 2 (Homo sapiens), P34913. recombinant human sEH enzymatic activity assay. inhibition, % at 2 µM. 0.34% of 91,000 active. AID 707, 2007; in the data active = inhibition above about 80%
Target sequence (P34913 whole entry, looked up): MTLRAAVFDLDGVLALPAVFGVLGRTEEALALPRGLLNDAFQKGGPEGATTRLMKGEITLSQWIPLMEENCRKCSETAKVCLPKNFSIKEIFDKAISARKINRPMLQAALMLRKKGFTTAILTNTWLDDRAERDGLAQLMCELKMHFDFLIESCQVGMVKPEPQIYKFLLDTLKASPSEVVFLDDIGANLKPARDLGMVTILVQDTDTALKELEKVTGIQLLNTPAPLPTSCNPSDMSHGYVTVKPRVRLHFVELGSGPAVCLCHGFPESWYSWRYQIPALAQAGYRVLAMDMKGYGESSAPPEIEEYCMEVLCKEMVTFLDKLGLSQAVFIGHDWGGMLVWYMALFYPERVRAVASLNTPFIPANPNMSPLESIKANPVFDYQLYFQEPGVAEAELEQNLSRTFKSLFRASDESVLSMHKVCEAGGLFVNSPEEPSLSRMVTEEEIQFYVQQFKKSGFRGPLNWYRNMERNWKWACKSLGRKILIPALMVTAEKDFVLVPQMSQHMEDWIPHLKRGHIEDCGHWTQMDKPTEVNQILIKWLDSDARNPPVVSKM
Measles CPE: compounds protecting cells from measles virus cytopathic effect, primary screen, measles RdRp inhibitor project, single point, MLSMR library, absorbance; Measles virus-infected cells, CPE protection; protection (pct of control), % at 4 µM; 1.5% of 140,000 active; AID 841, 2007; in the data active = protection mostly above about 24%, no sharp cut-off; inactive = mostly below about 26%
sEH act: soluble epoxide hydrolase activators, primary screen, biochemical, human sEH. 0.04% of 91,000 active. activation, % at 2 µM. AID 717, 2007. purified human sEH enzymatic activity, activator screen; in the data active = activation above about 37%
sdo1 growth: growth rescue of sdo1-depleted yeast, primary screen, S. cerevisiae, bone marrow failure model. S. cerevisiae sdo1-depleted JHY4D growth rescue, OD600 30 h; active compounds read high; pdr5 snq2 efflux-pump mutant strain. z-score at 10 µM. 0.21% of 140,000 active. AID 817, 2007;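 active = z-score above 3 at both the 24 hr and the 30 hr optical density reads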
Of the large screens only hits and unclear results are named; the others gave an inactive call. An excerpt weighted towards active compounds, which were near 1.9% of everything screened.

CSc1nc(SCC(N)=O)c2c3c(sc2n1)CN(C)CC3	none
Cc1ccc(C)c(NC(=O)CN(C)S(=O)(=O)c2ccccc2)c1	none
Cc1cc(C)nc(NC(=O)/C=C/c2cccs2)c1	none
COc1ccc(CC(=O)NN2C(=O)c3ccccc3C2=O)cc1	none (no result: sEH inhibitor, sEH act)
CCS(=O)(=O)Nc1ccc(C(=O)c2ccccc2)cc1	none
O=C1Nc2ccccc2SC(c2ccccc2)C1O (configuration not stated)	none
O=C(NC(=S)Nc1ccc(S(=O)(=O)Nc2nccs2)cc1)c1ccc(F)c(F)c1	Measles CPE 30 (no result: sEH inhibitor, sEH act)
CC(C)C(c1nnnn1Cc1ccc(F)cc1)N1CCN(Cc2ccc3c(c2)OCO3)CC1 (configuration not stated)	none
CCCCCCCC(=O)OCC(O)CO (configuration not stated)	Measles CPE 91 (no result: sEH inhibitor, sEH act)
COc1ccc(C2=NN(C(=O)CSc3ncccn3)C(c3ccc(OC)cc3)C2)cc1 (configuration not stated)	Measles CPE 63 (no result: sEH inhibitor, sEH act)
COc1ccccc1NC(=O)C1CCCN(c2nc(C)cc(C)n2)C1 (configuration not stated)	Measles CPE 33
CCC(C)NS(=O)(=O)c1ccc(-c2csnn2)s1 (configuration not stated)	none
CN(/C(=N/S(=O)(=O)c1cccs1)c1ccccc1)c1ccccc1	Measles CPE 29 (no result: sEH inhibitor, sEH act)
CCOc1ccccc1NC(=S)/C(=C(\[O-])c1ccc2c(c1)OCCO2)[n+]1ccc(CC)cc1	Measles CPE 28
COc1cccc(NC(=S)NCCN2CCOCC2)c1	none (no result: sEH inhibitor, sEH act)
CCOc1cc(C(c2c(C)[nH][nH]c2=O)c2c(C)[nH][nH]c2=O)ccc1OC(=O)c1cccc([N+](=O)[O-])c1	Measles CPE 37
COc1ccc(C)cc1S(=O)(=O)N(C)CC(=O)Nc1ccccc1	none
CCCCOc1ccc(C(C)NC(=O)C2CCCN(S(=O)(=O)CC)C2)cc1 (configuration not stated)	Measles CPE 38
CC(C)N(Cc1nc(-c2ccccc2)no1)C(=O)CN1C(=O)c2ccccc2C1=O	none
O=C(NCc1cccs1)C1CCC(CNS(=O)(=O)c2ccc(Br)s2)CC1 (configuration not stated)	sEH inhibitor 92
CC(C)c1[nH]nc2c1C(c1cccnc1)C(C#N)=C(N)O2 (configuration not stated)	Measles CPE 44
Brc1ccc2c(c1)OCCOCCOCCOCCOCCO2	none (no result: sEH inhibitor, sEH act)
O=C1CC(N2CCN(c3ccccc3Cl)CC2)C(=O)N1c1cccc(F)c1 (configuration not stated)	none
Cc1ccc(N2CC(C(=O)N/N=C/c3cccc([N+](=O)[O-])c3)CC2=O)cc1 (configuration not stated)	none
Cc1ccc(S(=O)(=O)Nc2ccc(Br)cc2C(NCC(=O)O)c2ccccc2)cc1 (configuration not stated)	none (no result: sEH inhibitor, sEH act)
Cc1ccc(NC(=O)c2cc(S(=O)(=O)N3CCCCC3)cs2)cc1	none
Cc1ccccc1C(=O)N1CCC(C(=O)O)CC1	none
Cc1ccc(Cn2nc(C)c(NC(=O)c3cc(-c4ccc5c(c4)OCO5)on3)c2C)cc1	none
c1ccc(-c2cc(N3CCOCC3)nc(-c3ccccc3)n2)cc1	none
COc1ccc(-c2noc(CN3C(=O)c4ccccc4C3=O)n2)cc1	Measles CPE 37
COc1ccc(C2CC(c3ccc4ccccc4c3)=NN2C(=O)CSc2ncccn2)cc1 (configuration not stated)	none (no result: sEH inhibitor, sEH act)
COc1cccc(C2=NOC(C(=O)NCc3ccccn3)C2)c1 (configuration not stated)	none
CCSc1nnc(Cn2c(=O)sc3ccccc32)n1-c1ccc(OC)cc1	none (no result: sEH inhibitor, sEH act)
Brc1ccc(OCCOCCOc2cccc3cccnc23)cc1	sEH act 58 (no result: Measles CPE, sdo1 growth)
CCOc1ccc(C(=O)SC2=NCCS2)cc1	Measles CPE 30
CCCC1=C/C(=C/c2ccc(-c3ccccc3OC)o2)C(=O)O1	none (no result: sEH inhibitor, sEH act)
O=S(=O)(c1ccc(Br)s1)N1CCN(Cc2ccc3c(c2)OCO3)CC1	none
COc1ccc(C(=O)N2CCN(c3ncnc4c(-c5ccccc5)nsc34)CC2)cc1	none
O=C(NNS(=O)(=O)c1ccccc1)C(O)(c1ccccc1)c1ccccc1	Measles CPE 63 (no result: sEH inhibitor, sEH act)
Cc1ccc2cc3cc(C(=O)NCc4ccc5c(c4)OCO5)oc3nc2c1	Measles CPE 34
COc1ccc(C2=CC(c3ccc(F)cc3)n3nnnc3N2)cc1 (configuration not stated)	none (no result: sEH inhibitor, sEH act)
COc1cccc(CNC(=O)C2CCC(CNS(=O)(=O)c3cccc4nsnc34)CC2)c1 (configuration not stated)	sEH inhibitor 80
Cn1cc(Br)c(C(=O)Nc2nccs2)n1	Measles CPE 32 (no result: sEH inhibitor, sEH act)
CCOc1ccc(NC(=S)Nc2ccc(OCc3ccccc3)cc2)cc1	Measles CPE 44 (no result: sEH inhibitor, sEH act)
O=C(CNC(=S)N(Cc1ccccc1)Cc1cccnc1)NC1CCCC1	Measles CPE 28 (no result: sEH inhibitor, sEH act)
Cc1ccc(Sc2c(C(=O)Nc3ccc(F)cc3F)c(C(F)(F)F)nn2C)cc1	none (no result: sEH inhibitor, sEH act)
CCOC(=O)C1CCCN(Cc2cccs2)C1 (configuration not stated)	none
CC1(C)CC2(C)Nc3ccccc3N2C(=S)N1 (configuration not stated)	none (no result: sEH inhibitor, sEH act)
Nn1c(SC/C=C/c2ccccc2)nnc1-c1cccnc1	Measles CPE 26
CCOC(=O)N1CCC(NC(=O)C2CCN(c3ccc(N4CCOCC4)nn3)CC2)CC1	Measles CPE 48 (no result: sEH inhibitor, sEH act)
O=c1nc(/C=C/c2cc([N+](=O)[O-])ccc2Cl)cc(C(F)(F)F)[nH]1	Measles CPE 55
CCOC(=O)C1=C(C)NC(=O)NC1c1ccc(OC(=O)c2ccco2)cc1 (configuration not stated)	none
O=C(Nc1cnn(Cc2ccccc2)c1)NC12CC3CC(CC(C3)C1)C2	sEH inhibitor 92, Measles CPE 23
COc1ccc(C2CC(C(F)(F)F)n3ncc(C(=O)NCC4CCCO4)c3N2)cc1OC (configuration not stated)	Measles CPE 32 (no result: sEH inhibitor, sEH act)
O=c1cc(-c2ccccc2)c2ccccc2[nH]1	Measles CPE 76
CCSc1nc(N)c2c3c(sc2n1)CN(C)CC3	Measles CPE 44 (no result: sEH inhibitor, sEH act)
Clc1cccc(-c2nc(NCc3cccnc3)c3ccccc3n2)c1	none
CCN1C(=S)SC(=O)C1=C1C=C(C)N(CCO)C(C)=C1	none (no result: sEH inhibitor, sEH act)
CC(C)OC(=O)CSc1nc2c(c(C3CC=CCC3)c1C#N)CCC2 (configuration not stated)	none
O=C(Cn1cnc2c(nnn2Cc2ccc(Cl)cc2)c1=O)NCC1CCCO1 (configuration not stated)	Measles CPE 48
O=C1c2cccc3cccc(c23)C(=O)N1c1ccncc1	Measles CPE 23
c1ccc2c(c1)OCCOCCOCCOCCOc1ccccc1OCCOCCOCCO2	Measles CPE 47 (no result: sEH inhibitor, sEH act)
O=C(CSc1nc(-c2ccco2)cc(C(F)(F)F)n1)Nc1ccccc1C(F)(F)F	none
O=C(NCc1ccccc1)c1cccc(COc2ccccc2Cl)c1	none
O=C(NCc1ccccc1)c1cccc(COc2cc(Cl)ccc2Cl)c1	Measles CPE 44 (no result: sEH inhibitor, sEH act)
CC1=CC(C)(C)Nc2ccc(OC(=O)CN3C(=O)c4cccc5cccc(c45)C3=O)cc21	Measles CPE 45
Cc1ccc(C(=O)NCCCN2CCOCC2)cc1	none (no result: Measles CPE, sdo1 growth)
COC(=O)c1cccc(NC(=O)CSc2nc3cccnc3n2C)c1	Measles CPE 63 (no result: sEH inhibitor, sEH act)
CCOC(=O)NC1(C(F)(F)F)NC(=O)N(c2cccc(C(F)(F)F)c2)C1=O (configuration not stated)	none (no result: sEH inhibitor, sEH act)
Cc1nnc(NC(=O)CN2C(=O)c3ccccc3S2(=O)=O)s1	none
